The text below walks through data of PubChem BioAssay AID686979 (National Center for Advancing Translational Sciences (NCATS), 2013).

Among all 420,000 compounds or so, about 50,000 (12%) were called active. Entries that show only a call come without a potency. Not shown: some 26% with an inconclusive outcome. This is one part of a sample in which actives are shown more often than they occur. Calls come from the whole dose curve; as a rule, active = well fitted inhibition curve with a large enough effect; inconclusive = small, poorly fitted or top-dose-only effect; inactive = flat fitted curve, though single readings scatter.
Potency is the fitted concentration of half-maximal effect.

A short description of the assay: qHTS for Inhibitors of human tyrosyl-DNA phosphodiesterase 1 (TDP1): qHTS in cells in presence of CPT. Note: nearly all actives have a fitted effect of over 55% in size. As to conditions: chicken DT40 Tdp1-/-;hTDP1 cells + 20 nM CPT, ATP luminescence, 48 h; series mostly up to 46.2 µM. In a few lines:
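Chicken DT40 Tdp1-/- cells stably complemented with human TDP1 were seeded at 400 cells/well in medium containing 20 nM camptothecin, exposed to pin-transferred compounds, and grown at 37 °C for at least 48 hr. Viability was read as ATP luminescence.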
For `CCCc1[nH]nc2c1C(c1ccc(OC)c(Cn3nc(C)c(Br)c3C)c1)C(C#N)=C(N)O2` (stereo not drawn), the Potency entry is “inactive”.
To `CCc1nc2c(OCCOc3ccccc3)cccn2c1N(C)C(=O)c1ccc(OC)cc1` belongs 29.1 µM (active); to `C=CCNC(=S)NNC(=O)c1ccc(Br)o1`, “inactive”.
As to `COC(=O)c1ccccc1SC1CC(=O)N(c2cccc(C)c2)C1=O` (stereo not drawn), the Potency was 9.2 µM (active).
On to `CCCCc1nc2ccc(F)cc2cc1C`, for which the Potency entry is “inactive”.
For `COc1ccccc1CNC(=O)CSc1nc(=O)n(Cc2ccncc2)c2c1CCC2`, the Potency entry is “inactive”.
On to `Cc1cc(=O)[nH]c(SCc2ccc(Cl)cc2)n1`, for which the Potency result was “inactive”.
`Cc1ccc(NC(=O)Cn2cnc3nc4c(cc3c2=O)CCCC4)cc1Cl`: the Potency entry was “inactive”.
Turning to `O=C(COc1ccc(Cl)cc1Cl)NCCCNC(=O)c1cnccn1`, the Potency entry is “inactive”.
`CCOC(=O)c1ccc(-c2ccc(/C=C(\C#N)C(=O)Nc3ccc(OCC)cc3)o2)cc1`: the Potency result was “inactive”.
As for `COc1cc(SC)ccc1C(=O)NCCOc1ccccc1Cl`, the Potency result is “inactive”.
On to `Cc1cc(-c2ccc(S(=O)(=O)N3CCN(c4cccc(C(F)(F)F)c4)CC3)s2)on1`, for which the Potency result was “inactive”.
In the case of `O=C(Cn1c(=O)n(Cc2ccco2)c(=O)c2ccccc21)NCC1CCCO1` (stereo not drawn), the Potency result was “inactive”.
`O=C(c1ccc(Cn2cc([N+](=O)[O-])cn2)o1)N1CCCC1`: the Potency entry was “inactive”.
The entry for `O=C1COc2c1ccc(O)c2O` is “inactive”; for `Cc1ccc(C(=O)Nc2ncccc2C)cc1S(=O)(=O)N1CCOCC1` it is “inactive”; for `O=C(NCCNc1ccccc1[N+](=O)[O-])c1ccccc1F` it is “inactive”.
For `CCCc1ccc(C(O)c2ncc(-c3cccc(OC)c3)[nH]2)cc1` (stereo not drawn), the Potency was 16.4 µM (active).
The entry for `Cc1ccccc1-c1ccc2c(c1)O[C@@H](CN(C)Cc1ccc(C(=O)O)cc1)[C@@H](C)CN([C@H](C)CO)S2(=O)=O` is “inactive”; for `CC(=O)Nc1ccccc1Sc1ccc2c3c(cccc13)C(=O)N(c1ccc(C)cc1)C2=O` it is 11.6 µM (active).
As to `Cc1cc2c(cc1S(=O)(=O)CCC(=O)NCc1ccccc1)OCC(=O)N2`, the Potency result is “inactive”.
`COCc1cccc(-c2csc(C(O)c3ccc(F)cc3)n2)c1` (stereo not drawn): the Potency is 16.4 µM (active).
`COc1cccc(C(=O)Oc2cc(C)[nH]c(=O)c2[N+](=O)[O-])c1`: the Potency result was “inactive”.
Consider `CCOC(=O)c1cc(-c2ccc(F)cc2)n(CC(=O)NCc2ccccn2)c1C`, for which the Potency entry is “inactive”.
For the compound `O=c1c2ccccc2nc2n1C(CSCc1ccccc1)CS2` (stereo not drawn), the Potency is 8.2 µM (active).
Turning to `N#Cc1ccccc1CN1C(=O)S/C(=C/c2cccn2-c2cccc(C(=O)O)c2)C1=O`, the Potency result is “inactive”.
To `COc1ccc(C(=O)NNC(=S)NC(=O)c2ccccc2[N+](=O)[O-])cc1` belongs 18.4 µM (active); to `O=C1c2ccccc2C(=O)C1c1ccccc1F`, “inactive”.
Consider `COc1ccc(CCNC(=O)COC(=O)C2CCCCC2)cc1`, for which the Potency entry is “inactive”.
To `Cc1ccc(S(=O)(=O)c2nnn3c2nc(N2CCN(c4ccccc4F)CC2)c2cc(Cl)ccc23)cc1C` belongs “inactive”; to `Cc1ccc(S(=O)(=O)N2CCCCC2)cc1C(=O)N1CCN(CCO)CC1`, “inactive”; to `Cc1ccccc1-n1cc(CNC(=O)C2CCC(=O)N(C3CC3)C2)cn1` (stereo not drawn), “inactive”.
For the compound `CCOC(=O)c1ccc(NC(=O)Cn2c(=O)cc(C)c3c(C)nn(-c4cccc(F)c4)c32)cc1`, the Potency result was “inactive”.
As to `Cc1cccc2cc(CN(C(=O)c3cccs3)c3ccccc3)c(=O)[nH]c12`, the Potency result was “inactive”.
The figure for `Cc1cccc(CS(=O)(=O)c2ncc(Cl)c(C(=O)Nc3ccc(F)cc3)n2)c1` is 1.3 µM (active); for `O=C(NN=Cc1ccccc1)c1ccccc1` it is “inactive”; for `O=C(Nc1ccc(F)cc1)C1CCCN(S(=O)(=O)c2ccc(-n3cnnn3)cc2)C1` (stereo not drawn) it is “inactive”.
Take `Cn1c(Cc2cccc3ccccc23)nnc1SCC(=O)N1CCN(c2cccc(Cl)c2)CC1`: the Potency is 23.1 µM (active).
As for `Cc1noc(C)c1COc1ccccc1C(=O)N(C)CC(=O)Nc1cccc(F)c1`, the Potency result is “inactive”.
Consider `O=C(Nc1ccccc1Cl)c1ccc2nsnc2c1`, for which the Potency entry was “inactive”.
With `COc1ccc(S(=O)(=O)Nc2ccccc2C(=O)N2CCCC2)cc1C`, the Potency entry is “inactive”.
The entry for `N#C/C(=C\N1CCOCC1)S(=O)(=O)c1ccc(Cl)cc1` is “inactive”.
`CCN1C(=NCC(C)C)N[C@@H](CCc2ccccc2)[C@H](C(=O)NCC(C)C)[C@H]1C`: the Potency was 13 µM (active).
Regarding `Cc1ccc(S(=O)(=O)N(CCc2ccccc2)c2ccc3c(c2)C2CC3CCN2C(=O)OCc2ccccc2)cc1` (stereo not drawn), the Potency was 20.6 µM (active).
To `COc1ccc(C(=O)NCC2CCCCC2)cc1S(=O)(=O)N1CCCC1` belongs “inactive”; to `O=C(NCC(=O)N1CCCCCCC1)c1ccccc1Cl`, “inactive”; to `CCCCN(CCCC)CCCNC(=O)CN1C(=O)COc2ccc(S(=O)(=O)N3CCC(C)CC3)cc21`, 18.4 µM (active).
For `COc1ccc(C(CNC(=O)c2cc3c(s2)CCCC3)N2CCOCC2)cc1` (stereo not drawn), the Potency result was “inactive”.
As to `COc1ncc2nc(-c3ccc(Cl)cc3)c(=O)n(-c3ccccc3)c2n1`, the Potency entry is “inactive”.
For the compound `Cc1cc(C)cc(C(=O)N2CCN=C2SCc2ccc([N+](=O)[O-])cc2)c1`, the Potency entry was “inactive”.
To `O=c1[nH]n(-c2ccc([N+](=O)[O-])cc2)c(=O)c2ccccc12` belongs “inactive”.
The figure for `CC(=O)c1c(C)[nH]c(C(=O)OCC(=O)Nc2c(C)cccc2C)c1C` is 20.6 µM (active); for `Cc1nnc(SC(C)C(=O)c2c[nH]c3ccccc23)n1C1CC1` (stereo not drawn) it is “inactive”.
To `CN(Cc1ccccc1)C(=O)COC(=O)/C=C/c1ccc2c(c1)OCO2` belongs “inactive”; to `O=C(NC1CCCCC1)c1ccc(Cn2c(SCc3ccccc3)nc3cccnc32)cc1`, “inactive”.
In the case of `CC1(C)C[C@H]2C3=CCC4[C@@]5(C)CC[C@H](O)[C@](C)(CO)C5CC[C@@]4(C)[C@]3(C)C[C@@H](O)[C@@]2(CO)[C@@H](O)[C@@H]1O` (stereo partly drawn), the Potency result was “inactive”.
`O=S(=O)(c1ccccc1)c1nc(-c2ccccc2F)oc1NCc1cccnc1`: the Potency result was “inactive”.
Take `COc1cc(OC)c(NC(=O)c2nc(-c3ccncc3)no2)cc1Cl`: the Potency result is “inactive”.
The entry for `Cc1ccc(NS(=O)(=O)c2cn(C)c(=O)n(C)c2=O)c(C)c1` is “inactive”.
Take `C[C@H]1CN([C@@H](C)CO)C(=O)CCCn2cc(nn2)CO[C@@H]1CN(C)S(=O)(=O)c1cccc(C#N)c1`: the Potency result is “inactive”.
Turning to `COc1cc(C=O)c(Br)cc1OCC(=O)NCc1ccccc1`, the Potency result is “inactive”.
The entry for `Cc1c(C(=O)O)nnn1-c1nonc1N` is “inactive”.
With `CC(C)=NN1C(=O)c2ccccc2NC1(C)C`, the Potency result was “inactive”.
